Shown are actives, neighbours in structure and some others; about 3.3% of the full set was active somewhere.
Wnt bcat act – Wnt/beta-catenin pathway activation; Wnt/beta-catenin reporter cell assay, activator, plate reader; activation, % at 9.35 µM; 1.2% of 300,000 active; AID 743398; in the data active = activation above about 30%, passing the limit was not always enough; inconclusive = no clear call, values can overlap the other calls;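 also: 0% = neutral control wells and 100% = positive control wells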
esBAF inh – blocks esBAF chromatin remodeling in mouse ES cells; Bmi1-luciferase knock-in reporter, 24 h; 100% = twice the neutral-well signal; AID 602393; reporter increase, % at 12.5 µM; 2% of 350,000 active; in the data active = activation above about 40%; inconclusive = no clear call, values can overlap the other calls;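 also: 0% = median of the plate's neutral control wells and 100% = double that signal; a rise in the Bmi1 reporter signal indicates esBAF inhibition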
GAA850 FXN act – frataxin GAA850 promoter activation | HEK293 lucGAA850 FXN promoter luciferase reporter, 24 h; percent of 10 µM SAHA response | activation, % at 6 µM | 0.56% of 360,000 active | AID 540364;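 active = activation above the average of all compounds screened plus 3 SD, cutoff fixed separately per campaign, cut at about 7.5% in these data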;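 also: 0% = DMSO wells and 100% = 10 µM SAHA wells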
MITF TRPM1 HTS – activators of MITF-driven TRPM1 promoter activity in SK-MEL-5 cells; AID 588334; SK-MEL-5 TRPM1-promoter luciferase, 24 h; % of positive control, neutral wells = 0; 0.75% of 300,000 active; activation, % at 12.5 µM;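 active = mean activation of at least 80% with every replicate also reaching 80%; inconclusive = mean reaches 80% but some replicate falls short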;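 also: 0% = neutral control wells and 100% = parthenolide positive control wells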
Statin myotox sup – suppressors of simvastatin-induced myotoxicity in C2C12 myotubes. rescue of ATP level, % at 7.49 µM. ATP luminescence, 48 h; scaled: DMSO 0, geranylgeraniol control 100. 0.78% of 330,000 active. AID 602340;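 active = mean ATP rescue above about 67%, or every replicate alone reaching that limit, limit read from the data, passing the limit was not always enough; inconclusive = no clear call, values can overlap the other calls; inactive = mean under the limit and some replicate under it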;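 also: myotubes were challenged with 10 µM simvastatin during compound exposure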
The depositor's hits bear a star; ? = inconclusive; / = no result shown.

SMILES | Wnt bcat act | esBAF inh | GAA850 FXN act | MITF TRPM1 HTS | Statin myotox sup
C[C@@H]1CCCCO[C@H](CN(C)C(=O)NC2CCCCC2)[C@H](C)CN([C@@H](C)CO)C(=O)c2cc(NS(=O)(=O)c3cccs3)ccc2O1 | / | 3.0 | / | / | 91.5*
C[C@H](CO)N1C[C@H](C)[C@H](CN(C)C(=O)NC2CCCCC2)OCCCC[C@H](C)Oc2ccc(NC(=O)Nc3ccc(F)cc3)cc2C1=O | / | 15.0 | / | / | /
CO[C@H]1CN(C)C(=O)c2ccc(NC(=O)c3cnccn3)cc2OC[C@H](C)NC[C@H]1C | / | 0.2 | / | / | 9.2
Cc1ccc(C(c2cc(Cl)c3cccnc3c2O)N2CCN(C)CC2)cc1 (configuration not stated) | / | -1.3 | 1.3 | -9.7 | -55.0
O=C(Nc1ccc(Br)cn1)c1ccc2nccnc2c1 | / | / | 2.8 | 19.6 | /
O=C(Nc1ccc2c(c1)OCO2)c1ccc2c(c1)OCO2 | / | / | 1.9 | 19.9 | /
CCCN1C[C@H](C)[C@H](OC)CN(C)C(=O)c2cc(NS(=O)(=O)c3cn(C)cn3)ccc2OC[C@@H]1C | / | -5.1 | / | / | -1.6
CCOC(=O)N1CCN(C(=O)C2CC(c3ccccc3OC)=NO2)CC1 (configuration not stated) | -2.3 | 6.1 | 0.3 | 6.0 | 105.9*
N=c1n(-c2ccccc2)c(O)cc(=O)n1-c1ccccc1 | -2.3 | -2.2 | -2.3 | -12.6 | 122.8*
NC(=O)c1c(NC(=O)c2ccccc2F)sc2c1CCCC2 | -1.1 | 64.9* | 4.2 | 18.1 | -6.8
Clc1ccc(/C=N/Nc2nnc(Cl)c3ccccc23)cc1 | 10.6 | 89.5* | 3.1 | 39.0 | -81.5
COc1cccc(NC(=O)Nc2nc(-c3ccc(OC)c(OC)c3)cs2)c1 | -7.7 | 42.7* | -13.8 | -79.7 | -97.9
Cc1cccnc1NC(=S)Nc1ncccc1C | 28.4 | 38.3 | 5.7 | 101.3* | -10.1
Cc1cc(C(=O)COC(=O)c2ccc(N)c([N+](=O)[O-])c2)c(C)n1-c1ccc2c(c1)OCO2 | / | 11.2 | 0.2 | -12.3 | -7.4
CC(C)C(=O)Nc1nc2cc3c(cc2s1)OCO3 | 29.3 | 68.0* | 0.5 | / | -15.5
COC1CCN(C(=O)c2cc(COc3cc(C)ccc3C)on2)CC1 | 13.8 | 28.7 | 1.1 | / | -14.9
O=C(COc1ccc(Cl)cc1Cl)NC(=O)N1CCCCC1 | / | 59.1* | 3.0 | 95.0* | -4.0
Oc1ccc(-c2cn3ccccc3n2)cc1 | 38.5* | 2.8 | 1.6 | 79.9 | -2.2
Cc1cc2c(cc1C)C(=O)CCC2 | 0.9 | -0.8 | -0.5 | / | 5.5
CCN(Cc1ccccc1)C(=O)c1ccc(CNS(=O)(=O)c2ccc(C)cc2)cc1 | -6.9 | / | 0.7 | 20.3 | /
COc1ccc(S(=O)(=O)Nc2ccc3c(c2)C(=O)N([C@@H](C)CO)C[C@@H](C)[C@@H](CN(C)S(=O)(=O)c2ccc(F)cc2)OCCCC[C@@H](C)O3)cc1 | / | 3.0 | / | / | 133.5*
CCOC(=O)c1sc2nc3c(cc2c1N)COC(C)(CC)C3 (configuration not stated) | 57.6* | 9.5 | 3.5 | / | -8.0
Cc1ccc(-c2cnn(-c3ccccc3)c2N)cc1 | 43.2* | 0.3 | 3.6 | 36.1 | -37.5
COc1cc(C2C3=C(CC(C)(C)CC3=O)Nc3c2c(=O)[nH]c(=O)n3Cc2ccccc2)ccc1O (configuration not stated) | 32.6* | / | 1.2 | -9.4 | /
O=C(CSc1nc(-c2ccco2)cc(C(F)(F)F)n1)N1CCSCC1 | -2.2 | 2.6 | -0.7 | -4.9 | 86.4*
SMILES | Wnt bcat act | esBAF inh | GAA850 FXN act | MITF TRPM1 HTS | Statin myotox sup
CCN(CC)S(=O)(=O)c1ccc(NC(=O)c2ccccn2)cc1 | 22.0 | 47.6* | 1.7 | 69.4 | -8.9
N#Cc1ccccc1NC(=O)c1ccc2c(Cl)c3c(nc2c1)CCCC3 | / | 79.9* | 5.9 | 61.2 | -14.8
O=C(/C=C/Nc1ccc([N+](=O)[O-])cc1Br)c1cccc2ccccc12 | 48.4* | / | 3.0 | 115.4* | /
Cc1ccnc(NC(=O)CNC(=O)c2ccc(C)s2)c1 | -0.8 | ? | 2.3 | 21.3 | -3.6
CCCNC(=O)Nc1ccc2c(c1)C(=O)N(C)C[C@H](OC)[C@H](C)CN(Cc1ccccc1)[C@@H](C)CO2 | / | -2.7 | / | / | 1.8
O=C(Nc1ccc2c(c1)OCO2)N[C@@H]1CC[C@H](CCNC(=O)C2CCOCC2)O[C@H]1CO | / | -1.7 | / | / | -0.9
O=[N+]([O-])c1ccc2nc(N3CCCC3)sc2c1 | 14.3 | 79.0* | 4.5 | ? | -7.6
C[C@@H]1CN([C@@H](C)CO)C(=O)c2cccc(NS(=O)(=O)c3ccc(Cl)cc3)c2O[C@@H]1CN(C)C(=O)NC1CCCCC1 | / | 12.8 | / | / | 13.1
C[C@@H]1CCCCO[C@H](CN(C)Cc2ccc3c(c2)OCO3)[C@H](C)CN([C@H](C)CO)C(=O)c2cc(NC(=O)Nc3ccc(F)cc3)ccc2O1 | / | -1.2 | / | / | -291.8
O=C(Cc1cccs1)N/N=C/C(Br)=C/c1ccccc1 | / | 51.1* | 4.8 | 107.1* | -15.0
CCCOc1ccc(C(=O)Nc2ccc3c(c2)OCO3)cc1 | 42.6* | 20.3 | 2.1 | 68.2 | -24.8
Cc1cc(NC(=O)COc2ccc3ccccc3c2Br)no1 | 40.2* | ? | 3.8 | 67.9 | 0.6
O=C(Nc1cc(F)ccc1F)N1C[C@H]2[C@@H](c3ccccc31)[C@H](CO)N2CC1CCCC1 | / | 0.3 | / | / | 16.3
Cc1cc(-c2nnc(CCC(=O)N(CC3CC3)CC3CCCO3)o2)no1 (configuration not stated) | -0.9 | / | 2.8 | -7.8 | /
C[C@@H]1CCCCO[C@@H](CN(C)S(=O)(=O)c2ccccc2)[C@@H](C)CN([C@@H](C)CO)C(=O)c2cc(NS(=O)(=O)c3cccs3)ccc2O1 | / | 10.4 | / | / | /
CCC(C)c1ccc(OCC(=O)Nc2cccc(C(=O)Nc3ccc(C(=O)O)cc3)c2)cc1 (configuration not stated) | 20.4 | 47.3* | 2.2 | 42.0 | -0.1
O=C(Nc1ccc(Cl)cn1)c1ccc2nccnc2c1 | 37.0* | / | 2.4 | 125.7* | /
Cc1cc(NCCCn2ccnc2)n2nc(C)c(-c3ccccc3)c2n1 | 15.9 | 46.7* | -0.5 | 66.1 | /
CCCN1C[C@@H](C)[C@H](OC)CN(C)C(=O)c2cc(NC(=O)C3CC3)ccc2OC[C@@H]1C | / | -1.6 | / | / | 0.2
CC(=O)Nc1ccc(S(=O)(=O)Nc2nc3ccc(C)cc3s2)cc1 | / | 0.8 | -0.2 | / | -1.6
CN(C(=O)c1ccncc1)c1nnc(-c2cccnc2)s1 | 0.1 | / | -0.6 | 13.8 | /
CCc1ccc(NC(=O)c2ccc3nc(N)sc3c2)cc1 | / | 49.8* | 2.5 | ? | -53.4
Cc1ccc(/C=N/Nc2nc(C(C)(C)C)cs2)o1 | 4.6 | ? | 3.1 | 84.7* | -17.4
Cc1ccc(S(=O)(=O)N(C)C[C@H]2Oc3ccc(NC(=O)CCCN(C)C)cc3CC(=O)N([C@@H](C)CO)C[C@@H]2C)cc1 | / | -0.7 | / | / | 20.6
CC(=O)OC[C@H]1O[C@@H](n2ncc(=O)[nH]c2=O)[C@H](OC(C)=O)[C@@H]1OC(C)=O | / | 48.0* | -8.1 | / | 6.2
O=C(COc1cccnc1[N+](=O)[O-])Nc1cc(Cl)ccc1Cl | -2.3 | 48.1* | 3.6 | 67.5 | 4.2
C[C@@H]1CN([C@@H](C)CO)C(=O)Cc2cc(NC(=O)Nc3cccc4ccccc34)ccc2O[C@@H]1CN(C)C(=O)Nc1ccccc1 | / | -0.7 | / | / | -63.4
CC(C)n1cc(/C=C2\NC(=O)N(c3cccc(Cl)c3)C2=O)c2ccccc21 | -0.9 | -9.6 | -6.6 | -6.0 | 115.4*
